Sampled rows, rich in hits. Any-hit rate of the full collection: about 4.2%.
NALP1 yeast inh: inhibitors of NALP1 inflammasome in yeast; inhibition, % at 10 µM; 280,000 compounds, 0.61% hits; S. cerevisiae NALP1/ASC/caspase-1 growth, X-gal OD620, 72 h; in the data active = inhibition mostly above about 24%, no sharp cut-off; inactive = mostly below about 32%
tim23-1 inh: tim23-1 yeast growth inhibition; S. cerevisiae tim23-1 growth, BacTiter-Glo luminescence, 24 h; inhibition, % at 20 µM; 330,000 compounds, 1.3% hits; AID 463212;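 active = growth inhibition of the mutant yeast at or above 50%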;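 note: temperature-sensitive mutant grown at 25 °C; plate controls were DMSO-treated mutant yeast for no effect and medium wells lacking yeast for full effect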
V-ATPase pH: alters yeast V-ATPase proton transport; S. cerevisiae, pHLuorin cytosolic pH fluorescence; response, % at 10 µM; 350,000 compounds, 0.37% hits; in the data active = response mostly above about 7.3%, no sharp cut-off; inactive = mostly below about 5.4%; note: actives read high
tim10-1 inh: tim10-1 yeast growth inhibition | S. cerevisiae tim10-1 ts strain growth, BacTiter-Glo, 24 h | inhibition, % at 20 µM | 330,000 compounds, 2.2% hits | AID 463190;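 active = inhibition of at least 40%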;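 note: mutant grown at 25 °C; 0% = DMSO wells with yeast and 100% = wells holding no yeast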
NALP3 yeast inh: inhibitors of NALP3 inflammasome in yeast; AID 2825; inhibition, % at 10 µM; 330,000 compounds, 0.39% hits; Yeast reconstituted NLRP3/ASC/caspase-1, beta-gal luminescence, 24 h;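 active = inhibition of 50% or more; inactive = inhibition below 50%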;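 note: plate controls were induced DMSO wells for no effect and uninduced yeast grown without galactose for full effect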
TIM10 inh: TIM10 yeast growth inhibition | S. cerevisiae TIM10 strain growth, BacTiter-Glo luminescence, 24 h | inhibition, % at 10 µM | 330,000 compounds, 1.4% hits;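 active = inhibition of 40% or more at the single tested concentration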;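 note: wild-type TIM10 isogenic control strain grown at permissive 25 °C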
tim10 confirm: confirmation of TIM10 yeast growth inhibitors | shares compounds with TIM10 inh | S. cerevisiae tim10 strain growth, BacTiter-Glo luminescence, 24 h | inhibition, % at 10 µM | 4,600 compounds, 63% hits | AID 463215;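 active = inhibition of yeast growth at or above a set limit in either of two replicates at 10 µM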;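 note: this counterscreen used the strain with wild-type TIM10; 0% = yeast with DMSO and 100% = medium wells lacking yeast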
* marks the source's active call; other numbers are inactive results; . = no result shown.

SMILES	NALP1 yeast inh	tim23-1 inh	V-ATPase pH	tim10-1 inh	NALP3 yeast inh	TIM10 inh	tim10 confirm
Cc1ccc2nc(-c3ccc(N4C(=O)CC(N5CCC(C(N)=O)CC5)C4=O)cc3)sc2c1 (configuration not stated)	30.5	15.3	.	18.3	-7.6	42.1*	56.8*
COc1ccc(C(=O)N2CCCC(c3ccccc3)=N2)cc1	5.2	38.6	1.1	39.9	30.3	44.5*	22.1
Cc1nc2ccc(Cl)cc2[nH]1	.	.	-2.2	.	.	.	.
Cc1cccc(N2CCN(C(c3ccccc3)c3nnnn3C(C)(C)C)CC2)c1C (configuration not stated)	10.9	17.3	1.2	18.7	19.6	40.8*	4.5
CN1CCN(S(=O)(=O)c2ccc(NC(=O)c3cccs3)cc2)CC1	11.6	15.6	-1.9	1.7	14.0	-3.6	.
O=C(Nc1nc(-c2cccs2)cs1)c1ccc([N+](=O)[O-])o1	.	44.7	4.5	11.7	16.9	62.5*	87.2*
O=C(NCC1COc2ccccc2O1)c1cc(S(=O)(=O)N2CCOCC2)ccc1F (configuration not stated)	.	10.0	-0.7	13.9	12.9	-0.9	.
CCOC(=O)[C@@H]1[C@H]2COc3cc(OC)ccc3[C@@H]2N2C(=O)N(c3ccc(C(F)(F)F)cc3)C(=O)[C@@]12C	10.2	25.4	1.4	11.7	11.8	18.9	.
COc1ccc(NS(=O)(=O)c2cn(C)cn2)cc1OC	19.8	5.4	3.9	-1.2	-3.8	12.0	.
Cc1sc2nc(C3CC3)nc(SCC(=O)N3CCc4ccccc4C3)c2c1C	32.7	29.5	-1.9	37.8	0.5	22.8	.
COc1ccc(NC(=O)CCn2c(=S)[nH]c3ccccc3c2=O)cc1OC	29.8	6.3	2.1	12.0	-11.5	6.8	.
Cc1cc(C(=O)NNC(=S)NCc2ccco2)n(C)n1	-7.3	-0.3	-4.7	-4.9	20.3	4.0	.
CC(C)C[C@H](NC(=O)OC(C)(C)C)C(=O)N1CCC(C(=O)N[C@@H](Cc2c[nH]c3ccccc23)C(=O)O)CC1	12.5	20.6	2.3	3.3	-3.8	9.7	.
Cc1cc(C)c(S(=O)(=O)Oc2ccccc2[N+](=O)[O-])c(C)c1	.	.	5.6	.	.	.	.
COc1ccc(C(CC(=O)O)NC(=O)c2sc3ccccc3c2Cl)cc1 (configuration not stated)	2.0	7.8	1.6	10.6	17.6	13.6	.
Cc1ccccc1-c1noc(-c2ccc(Cl)cc2)n1	-9.9	4.1	7.3	20.3	2.9	15.5	.
CCc1ccc(NC(=O)c2ccccc2Br)cc1	2.0	21.3	-0.9	1.2	1.8	16.2	.
CCOC(=O)c1cc(NC(=O)C2CCCO2)cc(C(=O)OCC)c1 (configuration not stated)	.	10.2	-89.8	22.0	16.4	-8.3	.
CCOc1c(OC(C)=O)ccc(/C=C/c2ccc3cccc(OC(C)=O)c3n2)c1[N+](=O)[O-]	14.3	29.7	-1.6	5.8	5.2	13.5	.
Cc1cc(C(=O)COC(=O)CC2Sc3ccccc3NC2=O)c(C)n1-c1ccccc1 (configuration not stated)	38.8	25.7	-2.6	36.2	3.8	57.4*	32.0*
COCCN(Cc1cc2cc(C)ccc2n2nnnc12)C(=S)Nc1cccc(C)c1	29.1	26.8	-1.8	7.8	8.3	8.5	.
CC1CCC2(CC1)NC(=O)N(CC(=O)NCCc1ccc(F)cc1)C2=O (configuration not stated)	.	-1.7	5.4	-11.5	12.7	68.3*	-9.2
NC(=O)c1sc2nc3c(c(-c4ccco4)c2c1N)CCC3	0.4	24.4	-1.9	37.9	8.8	8.1	.
CC(C)NC(=O)Cn1c(=O)n(CC(=O)N2CCCCC2)c(=O)c2sccc21	10.0	9.5	0.2	26.5	-2.4	5.2	.
Cc1nc(CCNC(=O)CC2C(=O)NCCN2Cc2ccc(F)cc2)sc1C (configuration not stated)	-2.1	9.8	0.1	0.3	15.7	-14.4	.
SMILES	NALP1 yeast inh	tim23-1 inh	V-ATPase pH	tim10-1 inh	NALP3 yeast inh	TIM10 inh	tim10 confirm
Cc1ccccc1SCC(=O)OCC(=O)NCCNC(=O)COC(=O)CSc1ccccc1C	.	-1.1	-1.9	2.2	7.9	-1.9	.
CCN(CC)c1ccc(-c2n[nH]c(=S)n2-c2ccccc2)cc1	-1.5	31.8	0.9	21.3	16.5	40.6*	27.2
CC1(C)CC(=O)C(C(O)c2cccc([N+](=O)[O-])c2)C(C)(C)N1 (configuration not stated)	2.9	-3.2	-0.5	-2.3	17.6	-9.9	.
O=C(Nc1ccc(N2CCN(C(=O)c3cccs3)CC2)cc1)c1ccco1	0.0	12.2	0.7	6.0	17.5	3.4	.
Cc1ccc(Cn2c(=O)c3ccccc3n3c(CCC(=O)NCCN4CCOCC4)nnc23)cc1	13.8	-7.3	-0.4	6.2	14.9	96.3*	-7.3
CCC1(CC)Cc2ccccc2-c2nc(CN(C)C)[nH]c(=O)c21	10.7	38.2	-3.3	28.5	-18.6	19.9	.
Cc1cccc(NC(=S)N/N=C/c2cccc([N+](=O)[O-])c2)c1	19.2	-12.3	-5.3	9.4	3.0	-4.6	.
N=C1C(c2nc3ccccc3c(=O)[nH]2)=C(O)CN1CCO	-6.2	42.5	-1.3	21.8	9.5	1.2	.
N/C(=N\OC(=O)Cc1cccs1)c1ccc(Br)cc1	21.4	15.8	0.4	33.4	-5.6	22.7	.
C/C(CC(=O)Nc1ccc(Cl)c(C(F)(F)F)c1)=N\NC(=O)c1cccc(O)c1	21.9	42.3	-2.7	35.2	7.3	30.6	.
CC1CC(C)CN(C(=O)CCCn2c(=S)[nH]c3ccccc3c2=O)C1 (configuration not stated)	-1.2	41.8	0.1	29.0	17.4	43.1*	19.4
O=C(Nc1ccc2c(c1)ncn2-c1ccccc1)c1ccco1	44.8	28.0	6.7	29.2	38.4	51.4*	49.6*
Cc1ccc(CNC(=S)NC2CCC(C(C)(C)C)CC2)cc1 (configuration not stated)	9.8	42.6	-2.2	35.9	31.1	41.7*	18.1
Cc1nc2c(ccc3nc(NC(=O)Cc4ccccc4)sc32)s1	29.6	36.6	-0.7	37.8	26.0	42.0*	45.2*
O=C(Nc1ccc2c(c1)oc1ccccc12)c1ccncc1	13.0	42.0	4.1	-0.2	40.1	43.2*	40.0*
O=C(/C=C/c1ccc(O)c([N+](=O)[O-])c1)c1ccc2ccccc2c1	11.3	11.0	-3.6	12.3	13.1	-0.1	.
COCCn1c(C)cc(C(=O)COC(=O)c2c(C)nn(Cc3ccccc3)c2C)c1C	-16.7	35.6	-0.3	31.1	-3.1	40.8*	3.4
Cc1nc(NC(=O)c2ccccc2)sc1-c1csc(N)n1	1.5	25.6	-1.2	35.1	16.9	43.9*	24.1
CCOC(=O)c1ccc(S(=O)(=O)n2c(CN3CCCCC3)nc3ccccc32)cc1	17.5	35.3	-0.9	37.1	9.1	50.2*	27.9
C/C=C(\C)CN1CCN(c2ccccc2F)CC1	0.6	-7.0	-1.1	9.8	-0.5	4.1	.
COc1ccc(C(C(=O)NC2CCCC2)N(CCO)C(=O)Cn2nnc(-c3ccc(C)o3)n2)cc1 (configuration not stated)	5.6	2.2	-6.4	-13.3	12.0	8.4	.
COCCNC(=S)N/N=C/c1c2ccccc2cc2ccccc12	-10.8	34.6	4.8	27.8	18.3	41.1*	37.1*
O=C(Nc1cccc(NC(=O)c2cccs2)c1)c1ccc([N+](=O)[O-])o1	.	33.4	-0.8	35.3	0.8	56.4*	62.4*
O=C(Nc1ccc(C(F)(F)F)cc1)c1cc(S(=O)(=O)NCC2COc3ccccc3O2)ccc1F (configuration not stated)	14.9	9.1	4.4	1.8	-3.0	42.3*	44.5*

Screening data (PubChem BioAssay)
